Reference: PubChem BioAssay (NCATS)
Records with an inconclusive call do not appear. Unmarked numbers belong to inactive results. Calls of active or inactive are those of the source. Calls come from the whole dose curve; as a rule, active = well fitted cell-killing curve with a large enough effect; inconclusive = small, poorly fitted or top-dose-only effect, or effect the other way; inactive = no such curve, though single readings can be large or run the other way.

Assay: Quantitative High-Throughput drug screen in 47 multiple myeloma cell lines against the NCATS MIPE library collection: Karpas25_ECACC cell viability assay (AID 1918968; note: nearly all actives have a fitted effect of over 35% in size)
Settings: Karpas25 myeloma viability, CellTiter-Glo ATP, 48 h; series mostly up to 45.8 µM; viability (% of control): at the top concentration
Method in brief: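 Viability readout: CellTiter-Glo luminescence following 5 min room-temperature incubation with reagent. Prior exposure: 48 h, 37C, humidified 5% CO2, 500 cells per well.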
Potency is the fitted concentration of half-maximal effect.

SMILES	Potency	viability (% of control) [%]
O=C(Nc1ccc(OC(F)(F)F)cc1)c1sccc1NCc1ccnc2ccccc12	13.2 µM (active)	
Cc1nc(C(=O)NCC(=O)O)c(O)c2ccc(Oc3ccccc3)cc12		115
CCNC(=O)c1noc(-c2cc(C(C)C)c(O)cc2O)c1-c1ccc(CN2CCOCC2)cc1	0.0332 µM (active)	
COc1ccc2nc3cc(Cl)ccc3c(Nc3cc(CN4CCCC4)c(O)c(CN4CCCC4)c3)c2n1	14.8 µM (active)	
CN[C@@H]1CN(c2ccc3c(=O)c(C(=O)O)cn(-c4nccs4)c3n2)C[C@@H]1OC	5.12 µM (active)	
C[C@@]1(C(=O)Nc2ccc(F)nc2)CCCN1c1nc(Nc2cc(C3CC3)[nH]n2)c2cccn2n1	0.0332 µM (active)	
COc1cc2c(cc1OC)CC(=O)N(CCCN(C)C[C@H]1Cc3cc(OC)c(OC)cc31)CC2	4.69 µM (active)	
CC(C)C[C@H](NC(=O)c1cc2ccccc2s1)C(=O)N1CCN(C(=O)[C@H](CO)NS(=O)(=O)c2ccc(Cl)cc2Cl)CC1	26.4 µM (active)	
C[C@@H]1[C@H](O)[C@@H](C)C=CC=CC=CC=CC=CC=CC=C[C@H](O[C@@H]2O[C@H](C)[C@H](O)[C@H](N)[C@@H]2O)C[C@@H]2O[C@](O)(C[C@@H](O)C[C@@H](O)[C@H](O)CC[C@@H](O)C[C@@H](O)CC(=O)O[C@H]1C)C[C@H](O)[C@@H]2C(=O)O	3.32 µM (active)	
COc1ccc2ccc(=O)oc2c1CC=C(C)C	20.9 µM (active)	

Assay: Quantitative High-Throughput drug screen in 47 multiple myeloma cell lines against the NCATS MIPE library collection: KMS27_JCRB cell viability assay (AID 1918970); note: nearly all actives have a fitted effect of over 30% in size
Settings: KMS27 myeloma cells, CellTiter-Glo ATP viability, 48 h; viability (% of DMSO): at 45.8 µM (top of the series)
Method in brief: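 CellTiter-Glo luminescence after 48 h drug exposure at 37 °C; 500 cells/well, 1536-well format, pin-tool compound addition; DMSO = 100%, media-only = 0% viability.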

SMILES	viability (% of DMSO)	Potency
COc1cc2c(cc1OC)[C@@H]1Cc3ccc(OC)c(OC)c3CN1CC2	107%	
CNc1nc(-c2ccc3c(N)n[nH]c3c2)cc(N2C[C@@H](C(=O)NC3CCCCC3)CC[C@@H]2C)n1		10.5 µM (active)
Cc1cnc(CNC(=O)c2c(=O)c3ccc(N4CCCN(C)CC4)nc3n3c2sc2ccccc23)cn1	111% [at 23.2 µM]	
C[C@@H](O[C@H]1OCCN(Cc2n[nH]c(=O)[nH]2)[C@@H]1c1ccc(F)cc1)c1cc(C(F)(F)F)cc(C(F)(F)F)c1	119%	
CC1CNc2c(cccc2S(=O)(=O)N[C@@H](CCCN=C(N)N)C(=O)N2CC[C@@H](C)C[C@@H]2C(=O)O)C1 (stereo partly specified)		14.8 µM (active)
FC(F)(F)c1ccc(C=Cc2nc(COc3ccc(CCCCn4ccnn4)cc3)co2)cc1	74.6% (active)	
O=C(O)c1ccc(O)c2ncc(N3CCOCC3)cc12		23.5 µM (active)
CN(C)CCN(C)C(=O)c1ccc(NC(=O)Nc2ccc(-c3nc(N4CCOCC4)c4ccn(CC(F)(F)F)c4n3)cc2)cc1		0.001 µM (active)
CNC(=O)[C@H](Cc1ccccc1)NC(=O)[C@H](CC(C)C)[C@H](CSc1cccs1)C(=O)NO	97.1%	
CNC(=O)c1ccc2c(C(=Nc3cccc(CN(C)C)c3)c3ccccc3)c(O)[nH]c2c1		2.35 µM (active)
CCOC(=O)c1c(CSc2ccccc2)n(C)c2cc(Br)c(O)c(CN(C)C)c12		26.4 µM (active)
CCn1c(-c2nonc2N)nc2cncc(CNC3CCNCC3)c21		2.09 µM (active)
COc1cc([C@@H]2c3cc4c(cc3[C@@H](O[C@@H]3O[C@@H]5CO[C@@H](C)O[C@@H]5[C@H](O)[C@@H]3O)[C@H]3COC(=O)[C@H]23)OCO4)cc(OC)c1O		0.418 µM (active)
CCC[C@H](N[C@@H](C)C(=O)N1[C@@H]2CCCC[C@H]2C[C@H]1C(=O)O)C(=O)OCC		14.8 µM (active)
C[C@@H](N)c1ccc(C(=O)Nc2ccnc3[nH]ccc23)cc1		18.7 µM (active)
CCNC(=O)c1noc(-c2cc(C(C)C)c(O)cc2O)c1-c1ccc(CN2CCOCC2)cc1	131%	
O=C1NC(=O)C(=Cc2ccc(-c3ccc(F)cc3O)o2)S1		2.09 µM (active)
C[C@@]1(C(=O)Nc2ccc(F)nc2)CCCN1c1nc(Nc2cc(C3CC3)[nH]n2)c2cccn2n1		0.0526 µM (active)
C[C@H](CCC(=O)O)[C@H]1CC[C@H]2[C@H]3[C@@H](CC[C@]12C)[C@@]1(C)CC[C@@H](O)C[C@H]1C[C@@H]3O		20.9 µM (active)
CC(C)C[C@H](NC(=O)c1cc2ccccc2s1)C(=O)N1CCN(C(=O)[C@H](CO)NS(=O)(=O)c2ccc(Cl)cc2Cl)CC1	120%	
COc1ccc2ccc(=O)oc2c1CC=C(C)C		18.7 µM (active)
